Methyltransferases: Primary Screen for Target Class Profiling of Small Molecule Inhibitors of Methyltransferases; purified enzyme, MTase-Glo SAH luminescence; hits give low values; calls only at 40 µM; hit rate 3.9% among 25,000; AID 1745853, 2022; call rule not given here
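Each enzyme was reacted with SAM and its substrate, with compounds tested once at 40 uM; SAH formed was read by MTase-Glo luminescence.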
Starred values were filed as active, the others as inactive; i = inactive; + = active, no number; ! = not active in a repeat. This excerpt belongs to a sample that is enriched for hits. % is scaled to controls: 0 for no effect and ±100 for the full control effect.

SMILES	Methyltransferases
CC(=O)N1CCN(NC(=O)c2ccc(F)cc2)CC1	i
CN[C@H](CNC(=O)N1CCC[C@@H]([C@@H](OCCNC(=O)OC)c2cccc(Cl)c2)C1)C[C@H]1CCCOC1	i
O=C(NCc1ccc2c(c1)OCO2)c1sc(=S)n2c1[nH]c(=O)c1cc3c(cc12)OCO3	i
COc1cc2ncnc(Nc3ccc(F)c(Cl)c3)c2cc1NC(=O)/C=C/CN1CCCCC1	+
CC(C)Cc1cc(C(=O)N2CCOC(C(F)(F)F)C2)n[nH]1 (stereo not drawn)	i
CCn1cc(-c2ccnc3[nH]c(-c4cccc(CN(C)C)c4)cc23)c(-c2ccc(NC(=O)N(C)C)cc2)n1	+
CC1(C(=O)NC2CCCCC2)Cn2c(cc3ccccc32)C(=O)N1Cc1ccccn1 (stereo not drawn)	i
Nc1ccc(-c2cnc(N)c(-c3ccc(Cl)cc3)c2)cn1	+
CC(C)CCn1c(=O)c2ccccc2n2c(=O)n(CC(=O)N3CCN(c4ccccc4F)CC3)nc12	i
COc1ccccc1CN1C(=O)c2ccc(-c3ccco3)n2CC1(C)C(=O)NC1CCCCC1 (stereo not drawn)	i
N#Cc1c(C2CCNCC2)cc(-c2c(O)cccc2OCC2CC2)nc1N	+
O=C(Cn1c2ccccc2c2nc3n(c(=O)c21)CCS3)N1CCCC1	i
CO[C@@H]1CO[C@H]2[C@@H]1OC[C@@H]2NC(=S)Nc1ccccc1	i
O=C(O)c1cccc(C2CCCN(C(=O)CCCn3ccnc3)C2)c1 (stereo not drawn)	i
C=C(C)C(=O)OC1C(OC(C)=O)/C(C=O)=C\CC/C(CO)=C/C2OC(=O)C(=C)C21 (stereo not drawn)	i
O=C1CSc2ccccc2N1Cc1cccc(C(F)(F)F)c1	+
Cc1ccc(-c2nnn3c2nc(N2CCCCC2)c2ccccc23)cc1	i
CC[n+]1c(/C=C/C=C2/N(C)c3ccccc3C2(C)C)sc2ccccc21	+
CN(CC(=O)Nc1cccc(F)c1)S(=O)(=O)c1ccc2[nH]c3c(c2c1)CCCC3	i
CN(C)C/C=C/C(=O)Nc1cc2c(Nc3ccc(F)c(Cl)c3)ncnc2cc1O[C@H]1CCOC1	+
O=C1Nc2ccc(I)cc2/C1=C/c1cc(Br)c(O)c(Br)c1	+
COc1ccc(OC)c(CCN2C(=O)c3cc4ccccc4n3CC2(C)C(=O)NCCC(C)C)c1 (stereo not drawn)	i
Cn1c(=O)c(-c2c(Cl)cccc2Cl)cc2cnc(Nc3ccc(N4CCOCC4)cc3)nc21	i
CC(C)N(CCCNC(=O)Nc1ccc(C(C)(C)C)cc1)C[C@H]1O[C@@H](n2ccc3c(N)ncnc32)[C@H](O)[C@@H]1O	+!
CCOc1ccc(N2C(=O)c3cc(C(C)(C)C)nn3CC2(C)C(=O)NCc2ccccc2)cc1 (stereo not drawn)	i
SMILES	Methyltransferases
Cc1cccc(NC(=O)N2CCn3cccc3C2Cc2ccccc2)c1 (stereo not drawn)	i
Cc1nc(Nc2n[nH]c3c2CN(C(=O)N[C@H](CN(C)C)c2ccccc2)C3(C)C)c2sccc2n1	+
CC(C)(C)c1cc(C(=O)NCc2cccnc2)nn2cccc12	i
CCCC1c2ccc(C)n2CCN1C(=O)Nc1ccccc1OCC (stereo not drawn)	i
O=C(c1ccccc1-c1ccccc1)N1CCCn2cncc2C1	i
CCOC(=O)c1cc2n(n1)CC(C)(C(=O)NCc1ccc(C)cc1)N(CCc1ccc(Cl)cc1)C2=O (stereo not drawn)	i
CC1CCCC(NC(=O)C2(C)Cn3c(nc4ccccc43)C(=O)N2Cc2cccc(Cl)c2)C1C (stereo not drawn)	i
Cc1ccc(CNC(=O)c2cc3n(n2)CC(C)(C(=O)NC2CCCCCC2)N(C)C3=O)cc1 (stereo not drawn)	i
CCn1cc(C(=O)N[C@@H]2CN(c3ncccn3)C[C@H]2CO)cn1	i
CC1(C(=O)NC2CCCC2)Cn2c(ccc2-c2ccccc2)C(=O)N1CCCc1ccccc1 (stereo not drawn)	i
CC1(C(=O)NC2CCCCCCC2)Cn2c(cc3sccc32)C(=O)N1CCCN1CCCCC1 (stereo not drawn)	i
COc1cccc(OC)c1-c1ccc(C[C@H](NC(=O)c2c(Cl)cccc2Cl)C(=O)O)cc1	i
C[C@H](NC(c1cccc(C[P+](=O)O)c1)[C@H](C)O)c1ccc(Cl)c(Cl)c1 (stereo partly drawn)	i
O=C(c1ccccc1)N1CCCC(C(=O)N2CCC(c3nc4ccncc4[nH]3)C2)C1 (stereo not drawn)	i
CCC(C)NC(=O)c1ccc2c(=O)n(C)c3nn(CC(=O)NC(C)C)c(=O)n3c2c1 (stereo not drawn)	i
Cc1cccc(NC(=O)CSc2nnc3n(C)c(=O)c4ccc(C(=O)NC5CCCC5)cc4n23)c1	i
CCCn1cnc2c1CN(S(=O)(=O)c1ccc(F)cc1)[C@H](C(=O)OC)C2	i
CN1CCCN(C(=O)c2ccccc2F)c2ccccc21	i
O=C(Nc1ccc(C(F)(F)F)cn1)N1CCN(c2ncccc2C(F)(F)F)CC1	+
C=C1C(=O)OC2C3=C(C)C(=O)CC3C(C)CC(O)C12 (stereo not drawn)	i
C=CC(=O)Nc1cccc(Nc2nc(Nc3ccc(N4CCN(C(C)=O)CC4)cc3OC)ncc2C(F)(F)F)c1	i
CC(=O)Nc1c2n(c3ccc(F)cc13)CC(C)(C(=O)NC1CCCCCC1)N(CC1CCCO1)C2=O (stereo not drawn)	i
N#CC(C#N)=C(N)/C(C#N)=C/c1ccc(O)cc1	i
Cc1ccc(Cn2c(=O)c3ccccc3n3c(=O)n(Cc4ccc(F)cc4)nc23)cc1	i
Cc1cc2c(cc3n2CC(C)(C(=O)NC2CCCCCCC2)N(CCc2ccccc2)C3=O)o1 (stereo not drawn)	i
SMILES	Methyltransferases
O=C(/C=C/c1ccc(O)c(O)c1)OCCc1ccccc1	i
C=C1C(=O)O[C@@H]2CC(C)=C([C@@H](C)CCCOC(C)=O)[C@@H](O)[C@H]12	+
Cc1ccc(C(=O)Cn2nc3n(CCC(C)C)c(=O)c4ccc(C(=O)NCC(C)C)cc4n3c2=O)cc1	i
COC[C@@H]1CN(c2ncccn2)C[C@H]1C(=O)NCc1ccccc1OC	i
Cc1cccc(-c2n[nH]n3c2nc(=O)c2ccc(C(=O)NC4CCCCC4)cc23)c1	i
C=C1C(=O)OC[C@@H]1C/C=C(\C)CC1CC(C)C(=O)O1 (stereo partly drawn)	+
Cn1c(=O)c2nc(/C=C/c3cccc(Cl)c3)n(C)c2n(C)c1=O	i
CCOC(=O)c1cc2n(n1)CC(C)(C(=O)NCCC(C)C)N(Cc1cccc(C)c1)C2=O (stereo not drawn)	i
COc1c2c(c(C)c3c1C(=O)OC3)OC1(C)CC(O)C34OC(OC)(CC(O)C3(C)C1C2)OC4(C)C (stereo not drawn)	+
O=C(Nc1ccc(S(=O)(=O)C(F)(F)F)cc1)C1=CCN(c2ncccc2C(F)(F)F)CC1	i
COc1cc2c(cc1O)CC[C@H]1[C@@H]2CC[C@]2(C)[C@H](O)CC[C@@H]12	+
O=C(Cn1nc2nc(Nc3ccc(F)cc3)ccn2c1=O)Nc1cccc(F)c1	i
CN1CCC2(CCC1=O)CN(C(=O)CCOc1ccccc1)CCN2C (stereo not drawn)	i
COc1ccc(C(=O)N2C[C@@H]3C[C@H](C2)c2ccc(NS(=O)(=O)c4ccc(OC)cc4)c(=O)n2C3)cc1	i
Cc1nc(-c2cn(C3CCCN(C(=O)c4cccc(Br)c4)C3)nn2)no1 (stereo not drawn)	i

Screens deposited in PubChem BioAssay by National Center for Advancing Translational Sciences (NCATS).
